Compounds with a hit are over-represented: about 17% of the library has one in this group of screens.
TDP1 cell noCPT: qHTS for Inhibitors of human tyrosyl-DNA phosphodiesterase 1 (TDP1): qHTS in cells in absence of CPT; actives 15% (n = 420,000); Potency, µM (highest dose often 46.2 µM), inactives show at the top dose activity change, negative = growth inhibition, usual class: inhibitors; DT40 Tdp1-/- hTDP1 cells, no CPT, ATP luminescence, 48 h; note: % is set by controls: 0 for no effect and ±100 for the full control effect; nearly all actives have a fitted effect of over 55% in size
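Chicken DT40 Tdp1-/- cells stably complemented with human TDP1 were seeded at 400 cells/well with DMSO in place of 20 nM camptothecin. After compound pinning, cells grew at least 48 hr at 37 °C; viability read by CellTiter-Glo luminescence.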
HepG2 tox: HepG2 cytotoxicity, counter-screen for TGF-b inhibitors | actives 0.76% (n = 410,000) | Potency, µM (series often up to 46.1 µM), for the others: at the highest dose activity change, negative = cytotoxicity, hits mostly cytotoxic | AID 588856 | HepG2 CAGA-GFP viability, ATP luminescence, 18 h
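CellTiter-Glo luminescence gave cytotoxicity after 18 hours at 37 degrees C. The cells were HepG2 CAGA-GFP in 1% FBS DMEM, stimulated with 500 pg/mL TGF-beta after compound addition. %Activity was normalised to no-cell wells (complete cell-killing) and DMSO (no toxicity), and curves were fitted and classified.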
HT1080 IDH1KD tx: HT-1080 IDH1 knockdown cell toxicity (counter line) | HT-1080 IDH1 knockdown viability, ATP luminescence, 48 h | Potency, µM (titrated, usually from 46.1 µM), for the others: top-dose activity, negative = toxicity, usual class: cytotoxic | actives 2% (n = 360,000) | AID 686971;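 note: 0% = DMSO wells and -100% = cell-free medium wells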
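Cytotoxicity counter-line: IDH1KD HT-1080, 48 h, CellTiter-Glo. Curves classed by r2, magnitude and activity.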
TGFb inhibitor: TGF-b pathway inhibition; HepG2 CAGA-GFP TGF-b/SMAD3 reporter, GFP fluorescence, 18 h; TGF-beta stimulated, 500 pg/mL final; actives 1.2% (n = 410,000); AID 588855; Potency, µM (series often up to 46.1 µM), for inactives: at the highest dose activity, negative = inhibition, hits mostly inhibitors; note: % is set by controls: 0 for no effect and ±100 for the full control effect; nearly all actives have a fitted effect of over 65% in size
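Smad-responsive CAGA-GFP expression was quantified in HEPG2 cells exposed to compounds and 500 pg/mL final TGF-beta for 18 h at 37 degrees C; unstimulated wells defined full inhibition.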
DT40 TDP1 CPT: growth inhibition of DT40 Tdp1-/-;hTDP1 cells with camptothecin (screen for TDP1 inhibitors); chicken DT40 Tdp1-/-;hTDP1 cells + 20 nM CPT, ATP luminescence, 48 h; Potency, µM (series often up to 46.2 µM), inactives show at the top dose activity change, negative = growth inhibition, actives largely listed as inhibitors; actives 12% (n = 420,000); AID 686979; note: % is set by controls: 0 for no effect and ±100 for the full control effect; nearly all actives have a fitted effect of over 55% in size
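Chicken DT40 Tdp1-/- cells stably complemented with human TDP1 were seeded at 400 cells/well in medium containing 20 nM camptothecin, exposed to pin-transferred compounds, and grown at 37 °C for at least 48 hr. Viability was read as ATP luminescence.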
HT1080NT lethal: kills 2HG-producing HT-1080-NT fibrosarcoma cells; HT-1080-NT fibrosarcoma viability, CellTiter-Glo ATP luminescence, 48 h; Potency, µM (highest dose often 46.1 µM), without a hit: at the highest dose activity, negative = less viability, most hits filed as cytotoxic; actives 1.6% (n = 360,000);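 note: NT is the 2HG producing partner of a matched IDH1 knockdown line; 0% = DMSO-treated cells and -100% = media-only wells without cells; nearly all actives have a fitted effect of over 55% in size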
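Read-out is CellTiter-Glo luminescence after 10 minutes at room temperature, following 48 hours' compound treatment of HT-1080-NT cells (750 cells/well, RPMI, 5% FBS, 37 degrees C).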
The depositor's hits bear a star. Calls come from the whole dose curve; as a rule, active = well fitted curve in the direction sought with a large enough effect; inconclusive = small, poorly fitted or top-dose-only effect, or another doubt; inactive = no such curve, though single readings can be large; an effect the other way counts as inactive or inconclusive. Potency is the fitted concentration of half-maximal effect.

OC(c1ccc(F)c(F)c1)c1nc(-c2ccncc2)cs1 (centres undefined) was read as TDP1 cell noCPT 8.2µM*, HepG2 tox -76.8%, HT1080 IDH1KD tx inconclusive, TGFb inhibitor -5.8%, DT40 TDP1 CPT 8.2µM* and HT1080NT lethal -0.1%.
Screening CC(=O)Nc1nc2cc3c(cc2s1)OCO3 returned TDP1 cell noCPT 14.6µM*, HepG2 tox -10.5%, HT1080 IDH1KD tx -2.6%, TGFb inhibitor 4.8%, DT40 TDP1 CPT 23.1µM* and HT1080NT lethal -2.8%.
`CCn1c(=O)c2cc(C(=O)NCCc3cccc(C)c3)sc2c2ccccc21` gave TDP1 cell noCPT -14.3%, HepG2 tox -4.6%, TGFb inhibitor -7.4% and DT40 TDP1 CPT -4.3%.
For Cc1ccc(S(=O)(=O)N2CCC[C@H]2C(=O)Nc2ccccc2Cl)cc1 the results were TDP1 cell noCPT 16.4µM*, HepG2 tox 3.1%, HT1080 IDH1KD tx -6.1%, TGFb inhibitor 15.8%, DT40 TDP1 CPT 4.0% and HT1080NT lethal -4.0%.
Screening CC(C)C[C@H](NC(=O)OC(C)(C)C)C(=O)N[C@@H](CO)[C@H](O)[C@@H]1C[C@@H]1C(=O)N(C)C returned TDP1 cell noCPT -9.4%, HepG2 tox -10.6%, HT1080 IDH1KD tx -0.3%, TGFb inhibitor -5.6%, DT40 TDP1 CPT 3.0% and HT1080NT lethal 11.9%.
Screening COC(=O)c1cc2sccc2n1Cc1ccc(F)cc1 returned TDP1 cell noCPT -7.9%, HepG2 tox -26.7%, TGFb inhibitor -2.3% and DT40 TDP1 CPT -21.2%.
`COc1ccc2c(c1)Cc1sc(NC(=O)c3ccc(Cl)cc3)nc1-2` gave TDP1 cell noCPT 13µM*, HepG2 tox -13.7%, TGFb inhibitor -8.1% and DT40 TDP1 CPT 20.6µM*.
For CC(NC(=O)Nc1cc(Cl)ccc1Cl)c1c(-n2cccc2)sc2c1CCCC2 (centres undefined) the results were TDP1 cell noCPT 18.4µM*, HepG2 tox -15.4%, TGFb inhibitor -17.3% and DT40 TDP1 CPT inconclusive.
For COc1ccc(C2=NO[C@@H]3C(=O)N(c4ccc(C)cc4C)C(=O)[C@H]23)cc1OC the results were TDP1 cell noCPT inconclusive, HepG2 tox -6.4%, HT1080 IDH1KD tx 6.1%, TGFb inhibitor 14.8%, DT40 TDP1 CPT 25.9µM* and HT1080NT lethal 5.0%.
COc1ccc(-n2c(C)cc(C(=O)COC(=O)c3ccc(O)cc3O)c2C)cc1 was read as TDP1 cell noCPT 5.17µM*, HepG2 tox -41.1%, HT1080 IDH1KD tx inconclusive, TGFb inhibitor inconclusive, DT40 TDP1 CPT 8.2µM* and HT1080NT lethal inconclusive.
For O=S(c1ccc2ccccc2c1)c1cnns1 (centres undefined) the results were TDP1 cell noCPT 2.59µM*, HepG2 tox 2.3%, HT1080 IDH1KD tx inconclusive, TGFb inhibitor -22.4%, DT40 TDP1 CPT 1.03µM* and HT1080NT lethal inconclusive.
`Cc1c(C(=O)N(C)C)sc(NC(=O)c2cccc([N+](=O)[O-])c2)c1C#N` gave TDP1 cell noCPT -26.7%, HepG2 tox -27.7%, HT1080 IDH1KD tx 0.0%, TGFb inhibitor -1.2%, DT40 TDP1 CPT -18.0% and HT1080NT lethal 6.7%.
For COc1ccc(OCC(=O)OCC(=O)Nc2ccc3[nH]c(=O)[nH]c3c2)cc1 the results were TDP1 cell noCPT 9.0%, HepG2 tox 5.8%, HT1080 IDH1KD tx 9.2%, TGFb inhibitor -2.7%, DT40 TDP1 CPT -3.5% and HT1080NT lethal 9.5%.
For C[C@]12C(=O)N(c3ccccc3)C(=O)N1[C@H]1c3ccccc3OC[C@@H]1[C@H]2c1ccccc1 the results were TDP1 cell noCPT inconclusive, HepG2 tox -17.2%, HT1080 IDH1KD tx 0.0%, TGFb inhibitor -18.9%, DT40 TDP1 CPT inconclusive and HT1080NT lethal 0.5%.
`CN(C)CCNc1ncnc2c1sc1nc(N3CCOCC3)c3c(c12)CC(C)(C)SC3` gave TDP1 cell noCPT 20.6µM*, HepG2 tox -95.7%, HT1080 IDH1KD tx inconclusive, TGFb inhibitor -2.3%, DT40 TDP1 CPT inconclusive and HT1080NT lethal inconclusive.
Screening CCCNC(=O)C1(C)CCCN(C(=O)c2ccc3ccccc3c2)C1 (centres undefined) returned TDP1 cell noCPT inconclusive, HepG2 tox -3.8%, HT1080 IDH1KD tx 16.5%, TGFb inhibitor -1.0%, DT40 TDP1 CPT -18.8% and HT1080NT lethal inconclusive.
O=C(Cc1cccs1)N(c1ccc(Br)cc1)C1C=CS(=O)(=O)C1 (centres undefined) was read as TDP1 cell noCPT inconclusive, HepG2 tox -1.9%, HT1080 IDH1KD tx 14.4%, TGFb inhibitor 3.5%, DT40 TDP1 CPT 16.4µM* and HT1080NT lethal 13.1%.
COc1ccccc1-c1nnc(NC(=O)Cc2ccccc2)o1 was read as TDP1 cell noCPT -20.1%, HepG2 tox -20.9%, HT1080 IDH1KD tx 3.2%, TGFb inhibitor -2.4%, DT40 TDP1 CPT -26.2% and HT1080NT lethal 0.0%.
Screening CCOc1ccc(CN2CCN(c3ncnc4scc(-c5ccccc5)c34)CC2)cc1 returned TDP1 cell noCPT 8.2µM*, HepG2 tox 2.9%, HT1080 IDH1KD tx -4.2%, TGFb inhibitor 7.1%, DT40 TDP1 CPT inconclusive and HT1080NT lethal 8.2%.
For COC(=O)CCC(=O)NNC(=O)C1CC1(c1ccccc1)c1ccccc1 (centres undefined) the results were TDP1 cell noCPT 11.5%, HepG2 tox -49.8%, HT1080 IDH1KD tx -2.4%, TGFb inhibitor -7.0%, DT40 TDP1 CPT -3.5% and HT1080NT lethal 5.7%.
For Cc1ccc(C(=O)N/N=C\c2ccc([N+](=O)[O-])o2)cn1 the results were TDP1 cell noCPT 11.6µM*, HepG2 tox -36.4%, HT1080 IDH1KD tx inconclusive, TGFb inhibitor inconclusive, DT40 TDP1 CPT inconclusive and HT1080NT lethal -10.7%.
Screening C=CCc1ccc(OCCCNCc2ccccc2)c(OC)c1 returned TDP1 cell noCPT inconclusive, HepG2 tox -14.5%, HT1080 IDH1KD tx -2.5%, TGFb inhibitor 22.3%, DT40 TDP1 CPT inconclusive and HT1080NT lethal -5.6%.
Screening COc1ccc(NC(=O)CCc2nnc3n(C)c(=O)c4sccc4n23)cc1 returned TDP1 cell noCPT -25.5%, HepG2 tox 1.0% and DT40 TDP1 CPT inconclusive.
`CC1CC=CC2C1C(=O)N(Cc1ccccc1)C2c1ccc(-c2ccoc2)cc1F` (centres undefined) gave HepG2 tox -13.7% and TGFb inhibitor inconclusive.
